# The supplement of paper PMC6555819
# Columns and labels:
# Experiment in all cases: PBM binding z-score (relative to random genomic background probes); higher = stronger binding; sequences stand for … in GC…GCGATTGACAGCGTAGAATGAAGG
# [1] = tested on: RARb homodimer (NR concentration 270 nM)
# How it was run: (§1)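 Binding z-scores take random background probes as their reference. They come from custom Agilent 4×180K protein-binding microarrays incubated 1 h with ligand-free nuclear receptor dimers, with antibodies against each partner (one per run) detecting binding. Scanned fluorescence was regression-normalized.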
# [2] = tested on: RARg:RXRa (NR concentration 270 nM, RXRa partner concentration 90 nM)
# How it was run: as §1
# [3] = tested on: RARg homodimer (NR concentration 270 nM)
# How it was run: as §1
# [4] = tested on: RXRa DBDmut IVT, anti-RXR (DBD mutation: RXRa K156A/R161A, NR concentration 90 nM)
# How it was run: as §1
# [5] = tested on: RXRa homodimer (NR concentration 180 nM)
# How it was run: as §1
# [6] = tested on: THRa:RXRa (NR concentration 90 nM, RXRa partner concentration 90 nM)
# How it was run: as §1
# [7] = tested on: THRa homodimer (NR concentration 90 nM)
# How it was run: as §1
# [8] = tested on: VDR homodimer (NR concentration 270 nM)
# How it was run: as §1
Sequence,PBM binding z-score [1],PBM binding z-score [2],PBM binding z-score [3],PBM binding z-score [4],PBM binding z-score [5],PBM binding z-score [6],PBM binding z-score [7],PBM binding z-score [8]
GCTTACGGGTCAAAGCTTATAGCATGAATAGAAT,2.29,4.92,4.8,2.48,5.91,2.12,-0.718,0.809
CGAACTAGGTCAGAACAGGAAAGTGAAGGATGAT,1.61,2.35,2.9,0.506,1.07,1.29,0.124,-0.115
GCTGCTAGGTCAGGTTGGTCACCTAACGGGTACG,2.81,2.67,3.43,0.0556,1.44,2.17,1.04,0.477
TCGAGTTGGTTACCAATGGGGCATTCAGCTTTCT,-0.231,-0.62,-0.85,0.662,-0.558,-0.69,-1.23,-0.117
CCTACTAGGCCACGAAAGGTCATTGATTCAGTGA,4.71,4.9,4.91,1.22,5.5,3.85,1.29,2.66
TCTGCTAGGTTAACGATGGTCAGCTAATCTGCTA,0.605,0.561,0.688,0.00765,0.42,1,-1.07,-0.957
CGAACGAGGGGATGAGTTGATAGCAAATGCCGAT,-0.429,-0.0531,0.201,0.534,0.0402,-0.246,-0.206,0.579
TAGCCTAGGTCATTCAGGGGCCAATATAGAAAGC,3.51,6.6,4.84,2.06,3.15,3.85,0.878,2.13
ACTCGGAGGACAAAGGTCAGAGTTACGCCAGTGA,4.32,5.86,4.91,1.63,4.97,3.59,0.845,0.984
CCGAGTAGGTTATAGGGCATTCAGGCAACGGTGA,1.33,0.821,0.848,0.485,1.19,0.932,0.256,0.435
CCGATTGGGGCAAGGTTACCATAACGCACAGCCA,1,1.02,1.3,0.17,1.09,1.2,0.241,-0.398
CCGACTGTGGCATAAGGTTACCATAAGCCAGCCC,1.24,0.6,0.353,0.486,0.923,2.37,1.7,-0.189
GTACCAGGGTGAATAGGTCGTTGATGAGTAGGCG,1.54,2.21,0.988,-0.386,2,1.21,0.463,0.626
CGTCCAAGGTCAATGCTCGGTCAGTGAAAGCATT,4.62,6.85,6.5,3.69,5.11,3.71,2.09,2.86
CCTTACGTGTCAAGGTTATAGCACGGGTGGTACG,1.28,1.34,1.35,-0.145,1.11,1.57,0.906,0.926
ATACGAAGGTGATCGTGAGGTCGTTGATACTAAC,1.55,2.15,0.985,0.65,1.6,3.28,1.94,2.48
CAAACTAGGTCCAGGTCAAAGTCGGTTTGTGCCA,3.03,2.6,2.27,1.62,2.37,3.31,2.79,2.49
CAGCCCAGGTCAGGGCCAGTATAGGAGGAACGTT,2.54,3.15,3.67,-0.41,2.25,2.73,1.48,0.168
CATACAGGGTCAGCAAGGCCAGAGTAGGGACGGC,3.4,4.63,5.18,1.92,4.64,3.29,1.03,2.08

Sequence,PBM binding z-score [1],PBM binding z-score [2],PBM binding z-score [3],PBM binding z-score [4],PBM binding z-score [5],PBM binding z-score [6],PBM binding z-score [7],PBM binding z-score [8]
TCGAGTAGGTTACCAATGGGCCATTCAGCTTTCT,0.543,0.598,0.337,0.37,0.688,0.184,-0.731,-0.805
TCCAGCAGGCCAGAGGGTCACTCAAGAGGTACGG,2.93,2.61,1.71,0.301,2.29,1.7,-0.473,0.227
AATACACGGTCATCGTAGGCCAGAGTACGCACAG,2.36,2.06,2.76,0.479,1.07,2.15,-0.0649,0.733
CTACCAAGGTGAACAATGTCGTTGATTACTATTC,1.24,0.711,0.812,0.62,0.563,2.04,1.01,0.118
CTAGACAGGTGAGAAGGTAACTCAGCCTCGATTA,0.253,0.538,0.499,-0.295,0.228,0.0525,-0.0949,-0.377
CCAGCTAGGTCATGGTCAGCTAATCTACAGTATG,3.2,3.81,4.16,1.61,2.86,2.8,1.25,0.247
AGTCAAAGTTCATCTAGGGAACGTAAGATATGCT,3.82,5.57,6.19,4.67,4.53,2.92,-0.658,4.63
GCTATTAGTTGATAGGGCAACCGAATGATTCTCG,0.604,0.208,0.649,0.36,0.26,-0.111,-0.518,0.0585
CCTAGTGGGCCAAAAAGGTCATTGATGCCGATAA,4.28,4.7,4.5,0.794,4.79,2.71,0.434,2.66
GGAACGAGGGCATCCGAGTTGATAGCATGGCGAT,0.756,1.28,1.71,2.26,0.974,3.08,-0.359,2.33
TATACCGGGTCAAAGGCCAGAGTACGAATGTCGA,3.15,4.74,4.08,1.38,5.91,3.36,0.712,1.98
CAAACTAGGGCACCGGAAGGTCAAAGTCCGCATG,4.51,5.51,4.44,0.724,3.84,3.25,0.924,1.45
TCTCGGAGGACACGAAGGTCGGAGCTTTCCAGAG,1.42,1.23,1.5,0.608,0.322,1.64,0.121,0.0854
TAACCTAGGTCATGCGGGCCAGTATAGTGTCGGC,3.44,4.53,4.39,1.15,3.58,3.32,1.23,1.05
CCTTACGTGTCACGAGGTTATAGCACGACGAGCG,1.49,2.24,1.64,0.866,2.06,1.96,0.982,1.01
GCGACTGGGGGAAAGCAGGTTACCATAAGGTTGG,0.976,0.585,0.39,0.147,0.696,2.25,0.613,0.229
TCGGCTAGGTCAACGATGGTCAGCTAATCTGCTA,3.12,4.15,5.22,0.991,2.56,2.96,0.739,0.189
CATCCAAGGTCAGCAGGTCAGTGAAAGCGACGTG,5.04,6.2,7.09,2.7,6.07,3.89,2.76,2.18
AGTCAAAGTTCCCTAGGTAACGTAAGATTCAGCT,0.045,0.0675,0.31,0.164,-0.00363,0.427,-0.151,-0.324

Sequence,PBM binding z-score [1],PBM binding z-score [2],PBM binding z-score [3],PBM binding z-score [4],PBM binding z-score [5],PBM binding z-score [6],PBM binding z-score [7],PBM binding z-score [8]
CCGACTGGGGCATAAGCTTACCATAAGCCAGCCC,-0.773,-0.376,-0.313,0.074,-0.312,-0.645,-1.06,-0.947
AATACAGGGTCATCGCAGGCCAGAGTACGCACAG,3.53,5.41,5.21,3.48,6.8,4.75,1.42,3.55
TAGCTTAGGTCATGGGCCAGTATACCACGCGAAC,3.13,4.31,4.67,0.975,3.74,3.68,2.42,0.172
TCTGTTAGTTGAAGGGCAACCGACGAGTCCGTTT,1.22,0.835,0.708,1.1,0.588,0.412,0.0955,1.67
CGTCCAAGGTCAAGGTCAGTGAAAGAGACTCGAA,5.29,6.79,7.8,3.95,6.28,4.39,3.78,2.89
TCTAGTTGGTCACGGAGGTCACACAAGACGGGTA,4.03,4.88,4.81,1.22,4.67,3.75,2.37,3.03
CCGACTGGGGCAAAGGTTACTATACTCAGTACGA,1.74,2.75,1.37,0.148,2.8,1.44,-0.197,0.164
GCTTGTAGATCAAGGTTAAAAAAGACTAAGCTAA,0.0487,0.373,0.226,0.0617,0.736,1.14,-0.222,0.0143
GCAGACAGGTGAAACGTAGGTAACTCAGGGTGGC,0.622,0.956,0.393,-0.48,0.858,1.2,-0.606,-0.684
CGTCAAAGTTCGAGGTAACGTAACAGAAAGCAGC,1.46,1.92,2.31,2.39,1.64,2.1,0.898,1.2
CCAACTAGGTCAAGGACAGTGAATCTCCGCACGC,3.18,3.66,4.42,1.8,2.41,3.16,2.22,0.694
AGAATGAGGTTACGAAAGATCAGGGAAACGCTTG,0.671,2.26,1.68,1.11,2.73,2.89,0.487,0.194
CCAAGCAGGCCAGGGTCACTCAAGCATTTCGCTT,2.75,3.16,2.36,0.375,3.22,3,1.15,1.51
CTACCAAGGTGGACAAGGTCGTTGATTACTATTC,1,0.429,0.319,0.874,0.711,1.81,0.933,1.68
TCTATTACTTGAAGGGCAACCGACGAGTCCGTTT,1.51,0.815,0.75,1.72,0.98,0.289,0.362,1.46
TCTGATAGGTCAGTTGGTCAGCTAACGAGCTGCC,2.94,3.32,4,1.1,2.15,0.722,-0.367,-0.342
GTACCCAGGTGAATAGGTCGTTGATGAGTAGGCG,1.16,1.5,0.814,-0.431,1.18,1.31,0.537,0.0528
CGTGCAAGGTCAAAGGTCAGTGAAGAGATGACGG,5.61,8.84,8.41,4.08,10.3,4.91,2.23,3.9
CCAGACAGGTGAGAAGGTAATTCAGCCTCGATTA,0.446,0.488,0.401,-0.0232,0.24,0.0341,0.0221,-0.0971
